Test [1] is described as follows: qHTS assay for small molecule antagonists of peroxisome proliferator-activated receptor delta signaling (AID 588535; active = well fitted inhibition curve with a large enough effect in the signal ratio, with a control signal flat, not every such curve was filed as active; the % refers to the signal ratio;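 for max response: cells co-treated with a PPAR-delta agonist as stimulator during compound exposure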). Particulars: HEK293T PPARd-UAS-bla, beta-lactamase FRET ratio, 18 h; 460 nm channel. The essentials:
(§1)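 Antagonist-mode qHTS using GeneBLAzer PPAR-delta-UAS-bla HEK293T cells; compound exposure 18 hrs at 37 C over a titration. Ratiometric CCF4 fluorescence at 460/530 nm; concentration-response points fitted to the Hill equation.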
For orientation: qHTS replaces the single test concentration by a dilution series.

The target of test [2] is Peroxisome proliferator-activated receptor delta (Homo sapiens) (UniProt Q03181). The test is described as above. In short, it runs like this: as §1
For test [3], the target named is Peroxisome proliferator-activated receptor gamma (Homo sapiens) (UniProt P37231). Description: qHTS assay for small molecule agonists of peroxisome proliferator-activated receptor gamma signaling (AID 588536; active = well fitted curve in the direction sought with a large enough effect in the signal ratio, with a control signal flat, not every such curve was filed as active; the % refers to the signal ratio;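 note: 0% = DMSO basal wells and 100% = rosiglitazone at 2 µM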). In short, it runs like this: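 This is an agonist-mode beta-lactamase reporter assay in HEK293 PPAR-gamma-UAS-bla cells with 1% charcoal/dextran FBS. Compound titrations ran 16 h at 37 C before CCF4 detection. EC50 and efficacy are Hill fits scaled to 2 uM rosiglitazone (100%) and DMSO basal.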

Test [4] has the same target. In words: qHTS assay for small molecule antagonists of peroxisome proliferator-activated receptor gamma signaling (AID 588537; active = well fitted inhibition curve with a large enough effect in the signal ratio, with a control signal flat, not every such curve was filed as active; the % refers to the signal ratio;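 note: reporter cells co-stimulated with 50 nM rosiglitazone agonist during compound treatment; % of control where 0% means no effect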). The essentials:
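Cell-based beta-lactamase assay; GW9662 served as the antagonist control. Stimulation used rosiglitazone, final 50 nM, 16 h, 37 C.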

In test [5] the target is Vitamin D3 receptor (Homo sapiens) (UniProt P11473). In words: qHTS assay for small molecule antagonists of vitamin D receptor signaling (AID 588541; calls by dose curve;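 note: receptor activated by calcitriol during compound treatment; series mostly up to about 77 µM; % is set by controls: 0 for no effect and ±100 for the full control effect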). In short, it runs like this:
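Antagonist-mode beta-lactamase reporter assay: HEK293T VDR-UAS-bla cells were exposed to titrated compound alongside 1-alpha,25-dihydroxyvitamin D3 at 3 nM final for 16 h. Values were normalized to the 50 nM agonist control and DMSO basal, with IC50 and efficacy from Hill equation fits.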

Test [6] has the same target. Description: qHTS assay for small molecule agonists of vitamin D receptor signaling (AID 588543; calls by dose curve;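 note: 0% = DMSO basal and 100% = reference agonist control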). In short, it runs like this: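 qHTS in agonist mode: compound titrations stimulate a VDR-driven β-lactamase reporter in HEK293T cells over 16 h at 37 °C. Response normalized to 50 nM 1α,25-dihydroxyvitamin D3 = 100%, DMSO = 0%; Hill fitting gives EC50 and maximal response.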

Test [7] can be described thus: qHTS assay for small molecule agonists of retinoid X receptor alpha signaling (AID 588544; calls by dose curve). As to conditions: HEK293T RXRa-UAS-bla, beta-lactamase reporter, 18 h; 530 nm emission.
In test [8] the target is Retinoic acid receptor RXR-alpha (Homo sapiens) (UniProt P19793). Described as above.
The nature of test [9]: qHTS assay for small molecule antagonists of retinoid X receptor alpha signaling (AID 588546; active = well fitted inhibition curve with a large enough effect in the signal ratio, with a control signal flat, not every such curve was filed as active; the % refers to the signal ratio;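 note: cells stimulated with 9-cis-retinoic acid as agonist; % is set by controls: 0 for no effect and ±100 for the full control effect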). Particulars: HEK293T RXRa-UAS-bla, beta-lactamase ratio, antagonist mode; measured here: W530 green channel, cytotoxicity proxy. The essentials:
(§2)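 Beta-lactamase reporter inhibition, read as CCF4 fluorescence ratio (ex 405, em 460/530 nm) after 2 h at RT. HEK293T UAS-bla cells, 2500/well, were stimulated with 9-cis-RA at 500 or 100 nM final alongside test compound for 18 h at 37 C.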

Test [10] deals with Retinoic acid receptor RXR-alpha (Homo sapiens) (UniProt P19793). The test is described as above. As to conditions: HEK293T RXRa-UAS-bla, beta-lactamase ratio, antagonist mode. The essentials:
as §2

The target of test [11] is Thyroid hormone receptor beta (Homo sapiens) (UniProt P10828). In words: qHTS assay for small molecule antagonists of thyroid hormone receptor beta signaling (AID 588547; active = well fitted inhibition curve with a large enough effect in the signal ratio, with a control signal flat, not every such curve was filed as active; the % refers to the signal ratio;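 note: cells stimulated with 0.4 nM T3 agonist during compound exposure; series mostly up to about 77 µM; % is set by controls: 0 for no effect and ±100 for the full control effect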). Particulars: TR-UAS-bla HEK293, beta-lactamase ratio, antagonist mode, 18 h. The essentials: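 Inhibition of T3-driven (0.4nM final) beta-lactamase reporter activity was measured over 0.59 nM to 92 uM compound after 18 h at 37 C. The cells were GripTite HEK293 TR-UAS-bla in charcoal/dextran-stripped serum, with CCF4 ratio read-out and IC50 from Hill fits.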

Test [12] addresses Voltage-gated inwardly rectifying potassium channel KCNH2 (Homo sapiens) (UniProt Q12809). In words: qHTS Assay for Small Molecule Inhibitors of the Human hERG Channel Activity (AID 588834).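 Note: U2OS cells transduced with hERG by BacMam; top concentration of the series differs between compounds; % is set by controls: 0 for no effect and ±100 for the full control effect; lower thallium flux fluorescence means stronger hERG block; nearly all actives have a fitted effect of over 50% in size.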 The essentials:
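Cells were infected with hERG-BacMam virus for 4 hrs at room temperature, grown overnight, then seeded at 2000/well. After dye loading and roughly 10 min compound treatment, thallium influx was triggered and fluorescence recorded.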

Test [13] has as its target Luciferin 4-monooxygenase (Photinus pyralis) (UniProt P08659). Description: Biochemical firefly luciferase enzyme assay for NPC (AID 624030).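 Note: purified P. pyralis luciferase at 10 nM with luciferin and ATP substrate; series mostly up to about 59 µM; 0% = DMSO and -100% = full luciferase inhibition by PTC124 control; nearly all actives have a fitted effect of over 70% in size.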 The essentials:
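Direct inhibition of firefly luciferase enzyme (10 nM final, 50 mM Tris Acetate) assessed by luminescence within 5 minutes. Percent activity scaled between DMSO and PTC124 positive control, with concentration-effect curves classified by fit quality and response.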

Test [14] is described as follows: S16 Schwann cell viability assay (CellTiter-Glo assay) (AID 624031).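 Note: native untransfected S16 rat Schwann cells; series mostly up to about 58 µM; plate controls were DMSO-treated cells for no effect and cell-free wells for full effect; nearly all actives have a fitted effect of over 70% in size.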 In short, it runs like this: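 Following overnight culture in 10% FBS DMEM, parental S16 rat Schwann cells are dosed for 24 h at 37 °C. Viability is read as CellTiter-Glo luminescence and expressed as % activity relative to DMSO (0%) and no-cell wells.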
For orientation: ATP-based viability assays read luminescence as a measure of living cells.

The nature of test [15]: S16 Schwann cell PMP22 intronic element firefly luciferase assay (AID 624032).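 Note: series mostly up to about 58 µM; plate controls were DMSO for no effect and PTC124 positive control mean for full effect; nearly all actives have a fitted effect of over 30% in size.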 The essentials: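 Luciferase reporter of PMP22 intronic-element expression in stably transfected S16 rat Schwann cells, read by ONE-Glo luminescence after 24 h compound exposure at 37 C. Activity scaled between DMSO (0%) and positive-control PTC124; concentration-effect curves quality-classified.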

A short description of test [16]: S16 Schwann cell PMP22 intronic element beta-lactamase assay (AID 624044; calls by dose curve;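 note: 0% = DMSO and -100% = potassium clavulanate positive control; nearly all actives have a fitted effect of over 15% in size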). The essentials:
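Beta-lactamase reporter under a PMP22 intronic regulatory element in stable S16 rat Schwann cells; 24 h compound exposure. 460 nm blue signal normalized between DMSO (0%) and potassium clavulanate, with 535 nm FRET tracking viability; curves classed by r2 and response.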

Test [17] addresses Glutaminase kidney isoform, mitochondrial (Homo sapiens) (UniProt O94925). Description: qHTS for Inhibitors of Glutaminase (GLS): LOPAC Validation (AID 624146).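 Note: glutamate product detected by oxidase and peroxidase coupled Amplex red fluorescence gain; series mostly up to about 46 µM; % is set by controls: 0 for no effect and ±100 for the full control effect; nearly all actives have a fitted effect of over 60% in size.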 The essentials: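 hKGA; 45 mM KH2PO4 pH 8.2 + 0.02% Tween-20; cpd via pin tool; 1 mM Gln soln; GluOx/HRP/Amplex Red; RT 30 min; fluor. t0 & final.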
A short description of test [18]: qHTS of Trypanosoma Brucei Inhibitors: LOPAC Validation (AID 624147). Note: 0% is about no effect. In short, it runs like this:
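Glycolytic pyruvate kinase of T. brucei was incubated with substrate, test compound and 130 uM ADP for 45 minutes at room temperature. Luminescent Kinase-Glo Plus signal was measured after 10 minutes.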

For test [19], the target named is Glucagon-like peptide 1 receptor (Homo sapiens) (UniProt P43220). In words: qHTS of GLP-1 Receptor Agonists: LOPAC Validation (AID 624148).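 Note: luminescence from a luciferase reporter switched on by cAMP; 0% is about no effect; higher luminescence signal means agonism.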 The essentials: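 Agonism scored as increased luciferase luminescence driven by cAMP in HEK293 clones carrying GLP-1R. Cells settled 12 hours, received compound for 4-6 hr at 37 deg C, 5% CO2, and were read after 12 min detection reagent at RT.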

The target of test [20] is Glucocorticoid receptor (Homo sapiens) (UniProt P04150). In words: qHTS assay for small molecule antagonists of glucocorticoid receptor signaling (AID 588533; active = well fitted inhibition curve with a large enough effect in the signal ratio, with a control signal flat, not every such curve was filed as active; the % refers to the signal ratio;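 note: cells stimulated with 2 nM dexamethasone as agonist; % is set by controls: 0 for no effect and ±100 for the full control effect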). The essentials: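 Antagonist-mode qHTS: compound titrations added to GRE-bla HeLa cells, then dexamethasone 2 nM final; 18 h, 37 C. CCF4 FRET fluorescence normalized to dexamethasone and DMSO; IC50 from Hill fit.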

Structures are written as SMILES. Inconclusive results are not listed. Activity calls are given as the source filed them. Unless noted, calls come from the whole dose curve; as a rule, active = well fitted curve in the direction sought with a large enough effect; inconclusive = small, poorly fitted or top-dose-only effect, or another doubt; inactive = no such curve, though single readings can be large; an effect the other way counts as inactive or inconclusive.

Retinoic acid receptor RXR-alpha (Homo sapiens), sequence (P19793 whole entry, looked up): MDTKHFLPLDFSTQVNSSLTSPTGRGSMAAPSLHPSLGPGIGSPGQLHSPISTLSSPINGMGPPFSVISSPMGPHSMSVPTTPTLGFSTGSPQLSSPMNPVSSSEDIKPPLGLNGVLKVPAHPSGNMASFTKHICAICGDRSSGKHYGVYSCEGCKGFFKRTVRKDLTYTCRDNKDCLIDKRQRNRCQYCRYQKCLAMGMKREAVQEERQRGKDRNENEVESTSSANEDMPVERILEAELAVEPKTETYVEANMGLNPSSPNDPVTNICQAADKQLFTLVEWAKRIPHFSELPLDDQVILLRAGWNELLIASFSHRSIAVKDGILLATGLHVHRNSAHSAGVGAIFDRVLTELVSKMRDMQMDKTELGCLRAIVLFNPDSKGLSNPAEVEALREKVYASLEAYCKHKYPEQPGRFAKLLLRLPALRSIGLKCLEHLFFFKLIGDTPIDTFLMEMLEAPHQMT
Voltage-gated inwardly rectifying potassium channel KCNH2 (Homo sapiens), sequence (Q12809 whole entry, looked up): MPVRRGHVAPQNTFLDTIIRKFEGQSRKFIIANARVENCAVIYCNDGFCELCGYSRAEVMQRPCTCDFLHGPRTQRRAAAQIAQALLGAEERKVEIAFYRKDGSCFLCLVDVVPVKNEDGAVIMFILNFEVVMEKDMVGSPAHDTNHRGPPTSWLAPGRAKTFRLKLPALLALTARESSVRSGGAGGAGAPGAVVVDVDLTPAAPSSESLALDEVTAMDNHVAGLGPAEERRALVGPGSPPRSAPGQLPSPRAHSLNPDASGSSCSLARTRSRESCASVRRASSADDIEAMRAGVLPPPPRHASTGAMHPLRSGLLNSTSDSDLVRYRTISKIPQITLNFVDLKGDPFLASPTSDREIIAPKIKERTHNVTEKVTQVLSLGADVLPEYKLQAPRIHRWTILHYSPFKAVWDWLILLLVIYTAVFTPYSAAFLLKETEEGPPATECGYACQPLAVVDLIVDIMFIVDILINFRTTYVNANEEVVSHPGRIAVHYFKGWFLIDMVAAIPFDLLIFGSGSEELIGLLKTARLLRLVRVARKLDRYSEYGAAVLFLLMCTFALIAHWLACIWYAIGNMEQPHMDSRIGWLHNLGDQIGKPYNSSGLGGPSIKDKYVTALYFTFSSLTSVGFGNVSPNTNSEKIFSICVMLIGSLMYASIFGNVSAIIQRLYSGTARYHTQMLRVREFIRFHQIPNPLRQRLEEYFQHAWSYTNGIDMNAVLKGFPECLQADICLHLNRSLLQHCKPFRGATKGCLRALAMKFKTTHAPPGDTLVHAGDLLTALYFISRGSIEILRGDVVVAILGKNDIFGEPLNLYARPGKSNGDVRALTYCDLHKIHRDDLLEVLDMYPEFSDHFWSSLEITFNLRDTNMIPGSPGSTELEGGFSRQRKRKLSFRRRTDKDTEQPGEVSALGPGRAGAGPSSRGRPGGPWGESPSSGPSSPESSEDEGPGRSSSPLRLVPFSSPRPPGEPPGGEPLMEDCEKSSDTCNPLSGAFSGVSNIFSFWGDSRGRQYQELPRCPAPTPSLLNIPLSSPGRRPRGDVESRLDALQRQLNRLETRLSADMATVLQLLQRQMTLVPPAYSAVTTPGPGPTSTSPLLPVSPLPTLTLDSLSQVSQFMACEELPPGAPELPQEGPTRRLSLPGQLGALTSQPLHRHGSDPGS
Peroxisome proliferator-activated receptor gamma (Homo sapiens), sequence (P37231 whole entry, looked up): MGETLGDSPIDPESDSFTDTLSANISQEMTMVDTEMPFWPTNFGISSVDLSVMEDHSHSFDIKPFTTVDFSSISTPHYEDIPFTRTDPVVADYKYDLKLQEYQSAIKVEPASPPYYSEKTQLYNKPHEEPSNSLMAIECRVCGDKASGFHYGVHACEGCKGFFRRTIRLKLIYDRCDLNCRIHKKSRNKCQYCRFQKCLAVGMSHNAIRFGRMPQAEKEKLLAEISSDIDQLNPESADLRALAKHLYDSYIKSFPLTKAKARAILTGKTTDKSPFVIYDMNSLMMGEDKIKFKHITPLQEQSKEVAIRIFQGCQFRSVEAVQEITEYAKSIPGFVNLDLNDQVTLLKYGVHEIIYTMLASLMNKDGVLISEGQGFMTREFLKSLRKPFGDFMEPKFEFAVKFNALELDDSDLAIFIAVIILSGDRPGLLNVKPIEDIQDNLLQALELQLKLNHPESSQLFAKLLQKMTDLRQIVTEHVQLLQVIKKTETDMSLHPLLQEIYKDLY
Glucocorticoid receptor (Homo sapiens), sequence (P04150 whole entry, looked up): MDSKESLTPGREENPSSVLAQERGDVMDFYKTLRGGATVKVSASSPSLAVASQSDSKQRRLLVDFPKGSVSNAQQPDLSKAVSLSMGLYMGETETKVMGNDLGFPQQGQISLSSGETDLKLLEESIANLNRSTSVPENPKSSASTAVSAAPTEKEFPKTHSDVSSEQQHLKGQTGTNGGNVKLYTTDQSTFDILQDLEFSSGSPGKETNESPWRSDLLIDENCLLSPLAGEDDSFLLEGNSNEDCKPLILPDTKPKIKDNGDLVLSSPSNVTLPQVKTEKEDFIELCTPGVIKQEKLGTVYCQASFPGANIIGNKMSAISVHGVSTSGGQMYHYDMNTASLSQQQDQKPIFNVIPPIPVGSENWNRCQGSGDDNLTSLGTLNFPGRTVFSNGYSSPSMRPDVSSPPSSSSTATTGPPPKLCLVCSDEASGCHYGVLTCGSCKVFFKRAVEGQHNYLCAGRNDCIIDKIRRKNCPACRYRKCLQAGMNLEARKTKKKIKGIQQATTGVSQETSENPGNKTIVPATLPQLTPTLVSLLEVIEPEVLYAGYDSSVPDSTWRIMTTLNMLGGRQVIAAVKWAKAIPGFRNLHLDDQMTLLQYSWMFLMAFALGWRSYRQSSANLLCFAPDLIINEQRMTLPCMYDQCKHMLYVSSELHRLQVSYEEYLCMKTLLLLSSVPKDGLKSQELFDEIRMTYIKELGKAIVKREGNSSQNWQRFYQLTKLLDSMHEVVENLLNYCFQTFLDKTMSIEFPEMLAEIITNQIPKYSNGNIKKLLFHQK
Glutaminase kidney isoform, mitochondrial (Homo sapiens), sequence (O94925 whole entry, looked up, canonical isoform): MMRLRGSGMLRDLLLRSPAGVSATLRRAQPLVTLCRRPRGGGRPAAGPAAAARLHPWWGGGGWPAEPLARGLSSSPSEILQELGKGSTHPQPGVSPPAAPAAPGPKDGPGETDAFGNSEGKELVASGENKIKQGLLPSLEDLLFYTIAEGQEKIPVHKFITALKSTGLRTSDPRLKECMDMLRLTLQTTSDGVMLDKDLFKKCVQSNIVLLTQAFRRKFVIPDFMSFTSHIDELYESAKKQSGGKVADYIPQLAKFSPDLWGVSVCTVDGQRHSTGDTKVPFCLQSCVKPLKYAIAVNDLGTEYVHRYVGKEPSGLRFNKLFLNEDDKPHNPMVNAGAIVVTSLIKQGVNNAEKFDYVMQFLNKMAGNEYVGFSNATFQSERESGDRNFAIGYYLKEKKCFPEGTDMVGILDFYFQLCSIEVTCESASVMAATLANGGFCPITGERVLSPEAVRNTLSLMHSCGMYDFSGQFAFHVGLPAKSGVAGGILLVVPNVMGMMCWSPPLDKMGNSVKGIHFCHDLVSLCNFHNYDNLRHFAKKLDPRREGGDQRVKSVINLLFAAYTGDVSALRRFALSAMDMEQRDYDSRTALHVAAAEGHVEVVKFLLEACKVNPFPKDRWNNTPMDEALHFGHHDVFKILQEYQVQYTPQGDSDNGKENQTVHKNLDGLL
Glucagon-like peptide 1 receptor (Homo sapiens), sequence (P43220 whole entry, looked up): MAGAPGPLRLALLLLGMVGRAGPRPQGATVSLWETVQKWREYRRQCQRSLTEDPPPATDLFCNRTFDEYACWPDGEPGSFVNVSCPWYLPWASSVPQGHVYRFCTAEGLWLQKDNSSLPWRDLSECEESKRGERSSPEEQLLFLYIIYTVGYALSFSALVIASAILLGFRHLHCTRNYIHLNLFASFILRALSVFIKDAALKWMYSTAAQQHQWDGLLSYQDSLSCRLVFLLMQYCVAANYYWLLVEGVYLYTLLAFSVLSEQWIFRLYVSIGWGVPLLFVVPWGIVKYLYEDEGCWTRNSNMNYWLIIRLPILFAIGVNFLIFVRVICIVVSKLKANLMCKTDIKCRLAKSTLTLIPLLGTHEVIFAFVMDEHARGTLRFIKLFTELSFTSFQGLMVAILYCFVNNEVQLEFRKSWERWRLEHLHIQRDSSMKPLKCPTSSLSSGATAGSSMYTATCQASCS
Luciferin 4-monooxygenase (Photinus pyralis), sequence (P08659 whole entry, looked up): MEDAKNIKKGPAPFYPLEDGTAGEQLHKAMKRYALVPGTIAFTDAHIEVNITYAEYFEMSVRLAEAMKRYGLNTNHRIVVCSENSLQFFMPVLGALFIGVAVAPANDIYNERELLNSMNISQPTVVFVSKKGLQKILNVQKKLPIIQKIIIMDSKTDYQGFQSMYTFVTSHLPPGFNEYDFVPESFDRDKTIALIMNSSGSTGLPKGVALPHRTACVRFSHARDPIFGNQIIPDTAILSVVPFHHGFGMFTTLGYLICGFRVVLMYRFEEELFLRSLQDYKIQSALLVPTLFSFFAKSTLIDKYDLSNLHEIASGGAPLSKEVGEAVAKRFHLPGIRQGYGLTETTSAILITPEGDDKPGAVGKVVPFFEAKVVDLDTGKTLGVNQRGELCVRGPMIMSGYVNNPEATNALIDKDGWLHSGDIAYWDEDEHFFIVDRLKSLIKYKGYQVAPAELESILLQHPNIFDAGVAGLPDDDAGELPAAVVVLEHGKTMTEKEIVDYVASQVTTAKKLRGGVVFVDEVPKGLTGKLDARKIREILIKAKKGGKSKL
Thyroid hormone receptor beta (Homo sapiens), sequence (P10828 whole entry, looked up): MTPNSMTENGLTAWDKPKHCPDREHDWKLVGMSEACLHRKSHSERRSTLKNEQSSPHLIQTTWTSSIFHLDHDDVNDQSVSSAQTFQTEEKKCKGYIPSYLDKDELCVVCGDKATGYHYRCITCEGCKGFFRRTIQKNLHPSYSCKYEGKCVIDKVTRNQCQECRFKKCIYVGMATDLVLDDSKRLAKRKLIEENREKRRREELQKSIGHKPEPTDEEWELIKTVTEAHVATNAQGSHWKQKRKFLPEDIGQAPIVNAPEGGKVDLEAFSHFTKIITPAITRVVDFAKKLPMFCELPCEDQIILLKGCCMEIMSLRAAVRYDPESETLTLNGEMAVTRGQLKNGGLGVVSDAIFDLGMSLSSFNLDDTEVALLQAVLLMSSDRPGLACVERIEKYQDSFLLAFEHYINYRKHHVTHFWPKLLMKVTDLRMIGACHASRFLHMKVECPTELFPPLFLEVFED

For the molecule `NS(=O)(=O)c1cc2c(cc1Cl)NC=NS2(=O)=O`, the max response in [1] was -29%; in test [7], -7.55%; in test [9], -2.78%; in [10], 14.3% (inactive). The molecule was classed as inactive in test [2], in test [3], in [4], in test [5], in test [6] and in test [8]. In addition, the call in test [16], in test [17], in test [18] and in test [19] was inactive. Further, in test [11], the activity change % (negative = inhibition) is -11.5% (inactive). Also, the Potency entry in test [12], in test [13], in [14] and in [15] was “inactive” throughout.

With `C[C@]12CCC(=O)C=C1CC[C@@H]1[C@@H]2[C@@H](O)C[C@@]2(C)[C@H]1CC[C@]2(O)C(=O)CO`, the Potency entry in test [20] is “inactive”. In addition, the max response in test [1] is 46.7%; in test [9], 7.22%; in test [10], -13.2% (inactive). The result in test [2], in test [3], in [4], in test [6], in [17] and in test [18] was inactive. Also, the result in test [19] was inactive. For the same molecule, in test [11], the activity change % (negative = inhibition) was 20.5% (inactive).

Turning to `N=c1nc(N2CCCCC2)cc(N)n1O`, the Potency result in test [12], in [13], in [14] and in [15] was “inactive” each time. Besides, the molecule was called inactive in test [16], in test [17], in test [18] and in [19].

In the case of `Cc1cn[nH]c1`, the Potency result in test [12], in test [13], in test [14] and in test [15] was “inactive” in each case. Further, the result in [17], in test [18] and in test [19] was inactive.

For the molecule `Nc1nc2[nH]cc(CCc3ccc(C(=O)N[C@@H](CCC(=O)O)C(=O)O)cc3)c2c(=O)[nH]1`, the Potency entry in [12] was “inactive”.

On to `Cc1ccccc1C(OCCN(C)C)c1ccccc1` (stereo not drawn), for which the Potency entry in test [20], in [13], in test [14] and in [15] was “inactive” each time. For the same molecule, the max response in test [1] is -16.5%; in [7], 11.6%; in [9] it was -1.35%; in test [10], -11.6% (inactive). The outcome in test [2], in [3], in [4], in test [8], in test [17] and in test [18] was inactive. In addition, the result in [19] was inactive.

Consider `O=c1[nH]cnc2[nH]ncc12`, for which the Potency entry in [20], in test [12], in test [13], in test [14] and in test [15] was “inactive” each time. For the same molecule, the max response was -19.9% in [1], -0.239% in [7], -6.19% in test [9] and -1.1% (inactive) in test [10]. The result in test [2], in [3], in test [4], in [5], in test [6] and in test [8] was inactive. Further, the result in test [17], in test [18] and in [19] was inactive. Besides, the activity change % (negative = inhibition) in [11] is 5.35% (inactive).

With `CC(C)NCC(O)COc1ccc(COCCOC(C)C)cc1` (stereo not drawn), the Potency result in test [12], in [13], in [14] and in [15] was “inactive” each time. The call in test [17], in test [18] and in [19] was inactive.

On to `N#Cc1ccc(C(c2ccc(C#N)cc2)n2cncn2)cc1`, for which the Potency result in test [12], in test [13], in test [14] and in [15] was “inactive” each time. Besides, the molecule was called inactive in [16].

Consider `CNC[C@H](O)c1cccc(O)c1`, for which the molecule was called inactive in test [5], in [6], in test [8], in test [17] and in [18]. Besides, the max response in test [7] was -17.1%; in test [9], 2.07%; in test [10] it was -13.6% (inactive). For the same molecule, in test [11], the activity change % (negative = inhibition) was 16.7% (inactive). Also, the Potency result in [12], in test [13] and in [14] was “inactive” in each case.

`O=C1CCC(N2C(=O)c3ccccc3C2=O)C(=O)N1` (stereo not drawn): the Potency entry in test [20], in test [12], in test [13], in test [14] and in test [15] was “inactive” throughout. The max response in test [1] was 27.4%; in test [7], -12.6%; in test [9], -1.95%; in test [10], -2.36% (inactive). In addition, the call in test [2], in test [3], in test [4], in test [8], in test [16] and in test [17] was inactive. Moreover, the result in test [18] and in test [19] was inactive. In test [11], the activity change % (negative = inhibition) was 4.95% (inactive).

Values taken from PubChem BioAssay (NCATS).
